# This is part of a sample that, as a whole, favours compounds with a hit. Of some 83,000 tested, about 20% had one in any assay.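 Treatment: one concentration, 48 hours, 96-well format. Scoring: percent growth, with anything below 10 considered active.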 The source made the active and inactive calls.
# System: HL-60(TB) leukemia
# Assay: NCI-60 one-dose screen, 48 h (100 = growth as untreated, 0 = no growth, -100 = all killed)
# Conditions: 10 µM unless noted
row,Compound,growth
1,Clc1ccc(Nc2ccnc(NCCCNc3ccnc4cc(Cl)ccc34)n2)cc1,-72.3% (active)
2,CC(C)(C)[Si](C)(C)OC1[C@@H](O[Si](C)(C)C(C)(C)C)[C@@H](CNC(=O)NC(=O)CCl)O[C@H]1n1cnc2c(NC(=O)Nc3ccccc3)ncnc21 (stereo not given in full),-73.1% (active)
3,Nc1ccc(CC(=O)O)c(N)c1,102% (inactive)
4,COc1ncnc2[nH]cc(CN3CCN(c4ccc(F)cc4)CC3)c12,101% (inactive)
5,CN(C)c1ccc(S(=O)(=O)O)cc1,128% (inactive)
6,Cc1cc(C)c(C(=O)OC(C)CNC2CCCCC2)c(C)c1 (stereo not given),87.5% (inactive)
7,COc1cc2c(c(OC)c1OC)CCC(c1cccc(C(=O)Nc3ccccc3Br)c1)O2 (stereo not given),79.3% (inactive)
8,CC1(C)OCC(COC(c2ccccc2)(c2ccccc2)c2ccccc2)O1 (stereo not given),99.9% (inactive)
9,CC(C)c1ccc2c(c1)CC[C@H]1[C@](C)(C(=O)OCC#CCN3CCCC3)CCC[C@]21C,55.5% (inactive)
10,Clc1nc(Nc2ccccc2)nc(Nc2ccccc2)n1,65.6% (inactive)
11,Clc1cccc(Nc2ncnc3ccc(-c4cnc5[nH]ccc5c4)cc23)c1,105% (inactive)
12,COc1cc(-c2nc3ccccc3s2)ccc1OCc1nc2n(n1)S(=O)(=O)c1ccccc1N2C,79.2% (inactive)
13,Oc1ccccc1/C=N/N=C/c1c(O)ccc2ccccc12,51% (inactive)
14,O=C(/C=C/c1cn(-c2ccccc2)nc1-c1ccccc1)OCc1cn(-c2cccc([N+](=O)[O-])c2)nn1,93% (inactive)
15,CCCC(=O)NNc1[nH]c(-c2cc(OC)c(OC)c(OC)c2)cc1C(=O)OCC,-11.1% (active)

# — PubChem BioAssay (NCI)
